Measured values as given in PubChem BioAssay (EPA / NIEHS).
Several values for one entry are separate records, joined by “and”; a condition that tells them apart may be missing. Equal entries are not always repeated. Inconclusive results are not listed. Where a structure was tested more than once in an assay, its records may differ in their call. Activity calls are given as the source filed them. How the source made its calls: active means hit-call score of the fitted dose curve at least 0.9, where 1 is the maximum; inconclusive means response in the unintended direction; inactive means score below 0.9.

Each compound was assayed against Retinoic acid receptor RXR-alpha (Homo sapiens) (UniProt P19793) (assay: OT_NURR1_NURR1RXRa_1440: Odyssey Thera (OT) 24-hour HEK293T Protein Complementation Assay for Nurr1/retinoid X receptor (RXR) (AID 2283386)).
Procedure, shortened: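 Cell-based binding reporter: HEK293T cells, 24 h exposure, fluorescence-detected fragment complementation, DMSO as baseline.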

Retinoic acid receptor RXR-alpha (Homo sapiens), sequence (P19793 whole entry, looked up, the tested form may be a part): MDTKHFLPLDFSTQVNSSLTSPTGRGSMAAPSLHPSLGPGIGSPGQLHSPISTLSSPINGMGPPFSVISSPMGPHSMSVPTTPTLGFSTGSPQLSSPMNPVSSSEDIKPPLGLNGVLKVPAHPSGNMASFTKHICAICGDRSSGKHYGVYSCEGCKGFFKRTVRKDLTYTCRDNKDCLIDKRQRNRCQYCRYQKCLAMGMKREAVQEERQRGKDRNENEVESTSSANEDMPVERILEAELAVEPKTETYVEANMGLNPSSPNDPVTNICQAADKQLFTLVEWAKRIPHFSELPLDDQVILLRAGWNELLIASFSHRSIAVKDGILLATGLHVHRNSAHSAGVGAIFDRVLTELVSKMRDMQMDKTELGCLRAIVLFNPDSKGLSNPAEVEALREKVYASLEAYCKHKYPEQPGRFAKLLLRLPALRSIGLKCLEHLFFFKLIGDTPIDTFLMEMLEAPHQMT

Row | Compound | AC50 | outcome
1 | Cc1cc2c3c(c1)C(c1ccccc1)=N[C@@H](NC(=O)c1ccncc1)C(=O)N3CC2 | 33.6 µM (active) | inactive
2 | Oc1c(Cl)c(Cl)c(Cl)c(Cl)c1Cl | – | inactive
3 | OCC(O)CO | – | inactive
4 | ClC1=C(Cl)[C@]2(Cl)[C@@H]3[C@@H]4C[C@@H]([C@H]5O[C@@H]45)[C@@H]3[C@@]1(Cl)C2(Cl)Cl | – | inactive
5 | CCC(=O)O[C@H]1CC[C@H]2[C@@H]3CCC4=CC(=O)CC[C@]4(C)[C@H]3CC[C@]12C | 73.3 µM (active) and 73.7 µM (active) and 78.4 µM (active) | inactive
6 | C[C@]12CCC(=O)C=C1CC[C@@H]1[C@@H]2CC[C@]2(C)C(=O)CC[C@@H]12 | – | inactive
7 | c1ccc(-c2ccccc2)cc1 | – | inactive
8 | Cc1ccccc1CO[C@@H]1C[C@@]2(C(C)C)CC[C@]1(C)O2 | – | inactive
9 | Oc1ccc(C(c2ccc(O)cc2)(C(F)(F)F)C(F)(F)F)cc1 | – | inactive
10 | O=C(O)C(F)(F)C(F)(F)C(F)(F)C(F)(F)C(F)(F)C(F)(F)C(F)(F)C(F)(F)C(F)(F)F | – | inactive
11 | COc1ccc(O)c(C(C)(C)C)c1 | – | inactive
12 | C[C@]12CCC(=O)C=C1CC[C@@H]1[C@@H]2CC[C@@]2(C)[C@H]1CC[C@]2(C)O | – | inactive
13 | Cc1cc(O)ccc1Cl | – | inactive
14 | Nc1ccc(-c2ccc(N)cc2)cc1 | – | inactive
15 | Cc1cc(-c2ccc(N)c(C)c2)ccc1N | – | inactive
16 | COS(=O)(=O)OC | – | inactive
17 | Cc1ccc(O)c(C)c1 | – | inactive
18 | ClC(Cl)=C(c1ccc(Cl)cc1)c1ccc(Cl)cc1 | 79.2 µM (active) and 79.5 µM (active) and 80 µM (active) | inactive
19 | O=NN(c1ccccc1)c1ccccc1 | – | inactive
20 | O=C(N[C@H]1CN2CCC1CC2)c1cc2ccoc2cn1 | – | inactive
21 | CC#Cc1cc(C)nc(Nc2ccccc2)n1 | – | inactive
22 | CCC(C)(c1ccc(O)cc1)c1ccc(O)cc1 | 92.5 µM (active) and 87.7 µM (active) | inactive
23 | CC1=C2C[C@H]3[C@@H](CC=C4C[C@@H](O)CC[C@@]43C)[C@@H]2CC[C@]12O[C@@H]1C[C@H](C)CN[C@H]1[C@H]2C | – | inactive
24 | CC(C)C(=O)OCC(C)(C)C(OC(=O)C(C)C)C(C)C (configuration not stated) | – | inactive
25 | CC(C)(O)C(=O)Nc1ccc([N+](=O)[O-])c(C(F)(F)F)c1 | – | inactive
26 | Nn1cnnc1 | – | inactive
27 | CCCN(CCC)N=O | – | inactive
28 | CCCCCCOC(=O)c1ccccc1C(=O)OCCCCCC | – | inactive
